The values that follow come from PubChem BioAssay (NCI).

Structures are written as SMILES. The panel holds about 83,000 compounds, 20% with a hit somewhere; the sample as a whole holds those more often.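 The endpoint reported here, percent growth, reads 100 for growth as untreated, 0 for no net growth and -100 for all cells dead.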 Calls of active or inactive are those of the source. Rule for the calls: active = growth percent below 10; inactive = the rest.

In the first assay the test system is T-47D breast. As to the kind of experiment: NCI-60 one-dose screen, 48 h (100 = growth as untreated, 0 = no growth, -100 = all killed). The note with it: 10 µM unless noted.
`O=[N+]([O-])c1ccc(NC(=S)NNC(=S)Nc2ccc(Br)cc2)cc1`: the growth was 73.3% (inactive). Take `Cc1cc(=O)[nH]c(O)c1C#N`: the growth was 105% (inactive). On the same count and under the same terms, the result for `Cc1ccc(OCc2occc2C(=O)N2CCOCC2)cc1` reads 93.1% (inactive). On to `O=C1C(SCc2ccccc2)=C(Cl)CN1c1ccccc1`, for which the growth was 88% (inactive). On the same count and under the same terms, to `COc1ccc(C2C(C#N)=C(/N=C/c3ccc(Cl)cc3)Oc3c2sc2c(C)cccc32)cc1` (centres undefined) belongs 17.9% (inactive). Consider `CN(C)CCNc1ccc2ncc(C#Cc3cncc(C(=O)Nc4ccc(CN5CCN(C)CC5)c(C(F)(F)F)c4)c3)n2n1`, for which the growth is 78.7% (inactive). On to `CN1CCC[C@]2(C)[C@H]3CC[C@@H]4[C@@H]5[C@H]6OC[C@@]5(CCC6(C)C)CC[C@@]4(C)[C@]3(C)CC[C@H]2C1(C)C`, for which the growth is 54.9% (inactive). Still for that read-out and setting: the result for `COc1ccccc1/C=C/C(=O)c1nnn(-c2ccc(F)cc2)c1C` reads 54.9% (inactive). As to `CC(C)[C@H]1c2[nH]c3ccccc3c2C[C@H]2C(=O)N(CCCCCCC(=O)NO)CC(=O)N12`, the growth was 62.4% (inactive). Take `COC(=O)CCCNCCCn1ccc2cc(NCc3cccc(-c4ccccc4)c3C)ccc21`: the growth was 58% (inactive).

Consider `C=C(C=O)[C@@H]1CC[C@]2(C(=O)O)CC[C@]3(C)C(CC[C@@H]4[C@@](C)(CCC#N)[C@H](C(=C)C=O)CC[C@]43C)[C@@H]12` (some centres undefined), for which the growth was 28.1% (inactive).

On to `CC1(C)CC[C@]23CC[C@]4(C)[C@H](CC[C@@H]5[C@@]6(C)CC[C@H](NCO)C(C)(C)[C@@H]6CC[C@]54C)[C@H]2[C@H]1OC3`, for which the growth was 44.2% (inactive). Take `O=C1/C(=C/C=C/c2ccco2)SC(=S)N1Cc1ccccc1`: the growth is 75.6% (inactive). The same measure, in the same setting: to `COc1ccc(/C=N/NC(=O)c2c(N)nn(C)c2Nc2ccccc2)cc1Oc1ccccc1` belongs 78.1% (inactive); to `Cc1[nH]c(C(=O)Nc2ccc(S(=O)(=O)N3CCCCC3)cc2OCCOCCOCCOCCOCCOCCOCCOCCOCCOc2cc(S(=O)(=O)N3CCCCC3)ccc2NC(=O)c2[nH]c(C)c3c2CCCCC3=O)c2c1C(=O)CCCC2`, 7.19% (active); to `COc1ccc(C(=NNS(=O)(=O)c2ccc(C)cc2)c2ccccc2)cc1OC`, 90% (inactive). The same measure, in the same setting: to `CNC(=O)c1cc(Oc2ccc3c(c2)sc2nc(-c4ccc(N(C)C)cc4)cn23)ccn1` belongs 45.2% (inactive); to `CN1CCN(Cc2ccc(/C=N/Nc3ccnc4cc(Cl)ccc34)cc2)CC1`, 103% (inactive). The same measure, in the same setting: the result for `O=C1Nc2ccccc2/C1=N\c1nnc(-c2ccccc2)o1` reads 77.9% (inactive). In the case of `COc1ccc2c(c1)C=CC1(O2)Oc2ccc(OC)cc2C=C1C` (centres undefined), the growth is 45% (inactive). With `Cn1cc(-c2nn3cc(-c4ccncc4)nc3s2)c2cc(Br)ccc21`, the growth was 37.5% (inactive). Same read-out and setting: to `C#Cc1nc(/C=C/CCCCCCC(=O)NO)cs1` belongs 51.6% (inactive); to `CC[C@]12CC(C(=O)OC)=C3Nc4ccccc4[C@@]34CCN(C14)[C@@H]1c3cc4c(cc3O[C@@H]1[C@H]2O)NC1=C(C(=O)OC)C[C@@]2(CC)C3N(CC[C@@]143)C[C@H]1O[C@H]12` (some centres undefined), 18.2% (inactive).

Consider `O=C(CCCCCCN1CC(=O)N2[C@@H](C3CC3)c3[nH]c4ccccc4c3C[C@H]2C1=O)NO`, for which the growth is 66.1% (inactive).

A further assay relates to BT-549 breast. The description is as above. The note with it: 10 µM unless noted.
In the case of `Nc1cc(C(=O)N/N=C\c2ccc(OC(F)F)c(OC3CCCC3)c2)nn1CC(O)c1ccccc1` (centres undefined), the growth is 118% (inactive). For `Clc1ccc2[nH]cc(-c3nn4cc(-c5ccncc5)nc4s3)c2c1`, the growth is -54.3% (active). On the same count and under the same terms, the result for `CN1CC[C@@H]2[C@@]3(C)CC[C@H](O)C(C)(C)[C@@H]3CC[C@@]2(C)[C@]2(C)CC[C@@]3(CO)CCC(C)(C)C[C@@H]3C12` (some centres undefined) reads 96.7% (inactive).

Turning to `Brc1cc(-c2cc(-c3ccc4c(c3)OCCO4)[nH]n2)cs1`, the growth is 66% (inactive). On to `NS(=O)(=O)c1ccc(Nc2nc(Nc3ccccc3)nc(N3N=C(c4ccc(Cl)cc4)CC3c3ccc(Cl)cc3)n2)cc1` (centres undefined), for which the growth was 73.2% (inactive).

`O=C(N/N=C\c1ccc([N+](=O)[O-])cc1)c1ccc2nc(-c3ccc(Br)cc3)[nH]c2c1`: the growth is 6.72% (active). Consider `O=C(/C=C/c1cccc(C(F)(F)F)c1)Nc1cccc(C(F)(F)F)c1`, for which the growth is 118% (inactive). The same measure, in the same setting: the result for `Brc1cccc(-c2cc(-c3ccc4c(c3)OC=CO4)[nH]n2)c1` reads 63.8% (inactive); that for `CCc1cc2c(cc1Cl)nc1c(=O)[nH]c(=O)nc-1n2CCOCC(C)C`, 94% (inactive).

Take `CCCCSC1=C(Cl)CN(c2ccccc2)C1=O`: the growth is 110% (inactive). Still for that read-out and setting: the result for `Brc1ccc(-c2cc(-c3ccc4c(c3)OC=CO4)n[nH]2)s1` reads 91.3% (inactive); that for `O=c1c2cc(-c3ccc(F)cc3F)ccc2n(Nc2ccccc2)c(=O)n1-c1cccc(C(F)(F)F)c1`, 3.91% (active).

As to `CN1CCN(CCCCCC(=O)Nc2nc(-c3cccc(NS(=O)(=O)c4cccc5c(N(C)C)cccc45)c3)cs2)CC1`, the growth is 90.7% (inactive).

As to `CCCCc1nc2c(N)nc3ccccc3c2n1Cc1cccc(CN)c1`, the growth was 28.1% (inactive).

As for `CCCCCCCCCCCC(=O)NC(C)(C)C(=O)N1CCCC1C(=O)NC(C)(C)C(=O)NC(C)(C)C(=O)N1CCCC1C(=O)NC(C)(C)C(=O)NC(C)(C)C(=O)N1CCCC1C(=O)NC(C)C(=O)NCCC(=O)NC(C)C(=O)NC(C)(C)C(=O)NC(C)(C)C(=O)NC(C)(C)C(=O)NCCC(=O)NC(C)(C)C(=O)NC(C)(C)C(=O)NC(C)(C)C(=O)NC(C)C(=O)NCCC(=O)O` (centres undefined), the growth was -97.1% (active). On the same count and under the same terms, to `NS(=O)(=O)c1ccc(Nc2nc(N/N=C/c3ccc4c(c3)OCO4)nc(Nc3ccccc3)n2)cc1` belongs 76.7% (inactive); to `O=[N+]([O-])c1ccc(NC(=S)NNC(=S)Nc2ccc(Br)cc2)cc1`, 103% (inactive). With `Cc1cc(=O)[nH]c(O)c1C#N`, the growth is 113% (inactive). Same read-out and setting: the result for `Cc1ccc(OCc2occc2C(=O)N2CCOCC2)cc1` reads 117% (inactive); that for `O=C1C(SCc2ccccc2)=C(Cl)CN1c1ccccc1`, 108% (inactive). Same read-out and setting: the result for `COc1ccc(C2C(C#N)=C(/N=C/c3ccc(Cl)cc3)Oc3c2sc2c(C)cccc32)cc1` (centres undefined) reads 49.5% (inactive); that for `CN(C)CCNc1ccc2ncc(C#Cc3cncc(C(=O)Nc4ccc(CN5CCN(C)CC5)c(C(F)(F)F)c4)c3)n2n1`, -8.5% (active). Same read-out and setting: to `CN1CCC[C@]2(C)[C@H]3CC[C@@H]4[C@@H]5[C@H]6OC[C@@]5(CCC6(C)C)CC[C@@]4(C)[C@]3(C)CC[C@H]2C1(C)C` belongs 96.8% (inactive). On to `COc1ccccc1/C=C/C(=O)c1nnn(-c2ccc(F)cc2)c1C`, for which the growth is 62% (inactive). On the same count and under the same terms, the result for `CC(C)[C@H]1c2[nH]c3ccccc3c2C[C@H]2C(=O)N(CCCCCCC(=O)NO)CC(=O)N12` reads 101% (inactive); that for `COC(=O)CCCNCCCn1ccc2cc(NCc3cccc(-c4ccccc4)c3C)ccc21`, 90.2% (inactive); that for `C=C(C=O)[C@@H]1CC[C@]2(C(=O)O)CC[C@]3(C)C(CC[C@@H]4[C@@](C)(CCC#N)[C@H](C(=C)C=O)CC[C@]43C)[C@@H]12` (some centres undefined), 28.9% (inactive). On the same count and under the same terms, to `CC1(C)CC[C@]23CC[C@]4(C)[C@H](CC[C@@H]5[C@@]6(C)CC[C@H](NCO)C(C)(C)[C@@H]6CC[C@]54C)[C@H]2[C@H]1OC3` belongs 98.5% (inactive); to `O=C1/C(=C/C=C/c2ccco2)SC(=S)N1Cc1ccccc1`, 110% (inactive). Still for that read-out and setting: to `COc1ccc(/C=N/NC(=O)c2c(N)nn(C)c2Nc2ccccc2)cc1Oc1ccccc1` belongs 94.1% (inactive).

In the case of `Cc1[nH]c(C(=O)Nc2ccc(S(=O)(=O)N3CCCCC3)cc2OCCOCCOCCOCCOCCOCCOCCOCCOCCOc2cc(S(=O)(=O)N3CCCCC3)ccc2NC(=O)c2[nH]c(C)c3c2CCCCC3=O)c2c1C(=O)CCCC2`, the growth is 2.28% (active). Consider `COc1ccc(C(=NNS(=O)(=O)c2ccc(C)cc2)c2ccccc2)cc1OC`, for which the growth was 112% (inactive). The same measure, in the same setting: the result for `CNC(=O)c1cc(Oc2ccc3c(c2)sc2nc(-c4ccc(N(C)C)cc4)cn23)ccn1` reads 36.5% (inactive); that for `CN1CCN(Cc2ccc(/C=N/Nc3ccnc4cc(Cl)ccc34)cc2)CC1`, 123% (inactive). Still for that read-out and setting: to `O=C1Nc2ccccc2/C1=N\c1nnc(-c2ccccc2)o1` belongs 105% (inactive).

As for `COc1ccc2c(c1)C=CC1(O2)Oc2ccc(OC)cc2C=C1C` (centres undefined), the growth is 26.5% (inactive).

With `Cn1cc(-c2nn3cc(-c4ccncc4)nc3s2)c2cc(Br)ccc21`, the growth is 49.5% (inactive). For the compound `C#Cc1nc(/C=C/CCCCCCC(=O)NO)cs1`, the growth is 88.9% (inactive). Turning to `CC[C@]12CC(C(=O)OC)=C3Nc4ccccc4[C@@]34CCN(C14)[C@@H]1c3cc4c(cc3O[C@@H]1[C@H]2O)NC1=C(C(=O)OC)C[C@@]2(CC)C3N(CC[C@@]143)C[C@H]1O[C@H]12` (some centres undefined), the growth was 33.9% (inactive). Still for that read-out and setting: the result for `O=C(CCCCCCN1CC(=O)N2[C@@H](C3CC3)c3[nH]c4ccccc4c3C[C@H]2C1=O)NO` reads 104% (inactive).
